AmpC no deterg – inhibitors of E. coli AmpC beta-lactamase without detergent; AmpC nitrocefin hydrolysis, absorbance 480 nm, 0.0001% Triton; Potency, µM (highest dose often 57.1 µM), for the others: at the top dose activity change, negative = inhibition, most hits filed as inhibitors; actives 0.52% (n = 330,000);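 also: plate controls were no compound for no effect and no enzyme for full effect; nearly all actives have a fitted effect of over 20% in size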
Target sequence (P00811 whole entry, looked up): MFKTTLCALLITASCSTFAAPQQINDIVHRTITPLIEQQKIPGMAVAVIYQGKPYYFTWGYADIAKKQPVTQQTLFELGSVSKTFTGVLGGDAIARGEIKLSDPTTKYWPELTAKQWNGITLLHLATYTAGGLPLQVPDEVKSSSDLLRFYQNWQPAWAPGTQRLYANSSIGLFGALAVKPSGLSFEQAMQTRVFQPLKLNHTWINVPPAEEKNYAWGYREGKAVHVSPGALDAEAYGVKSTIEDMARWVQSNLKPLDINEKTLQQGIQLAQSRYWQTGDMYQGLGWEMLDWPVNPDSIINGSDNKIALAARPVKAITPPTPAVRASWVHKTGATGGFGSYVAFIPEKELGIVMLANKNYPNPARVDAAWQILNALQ
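20 mM phosphate pH 7.0 + 0.01% (detergent screen) or 0.0001% Triton X-100; 5.3 nM AmpC reagent; cpd preinc 15 min RT; nitrocefin (800 uM stock) to start; A480 q20 s × 4 min; Activity was normalised to no-enzyme and no-compound control wells.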
Pf growth 48h – P. falciparum growth inhibition at 48 hours (one generation) | P. falciparum luciferase growth in erythrocytes, 48 h | Potency, µM (top dose mostly 28.7 µM), for inactives: top-dose activity change, negative = inhibition, most hits filed as inhibitors | actives 5.9% (n = 310,000) | AID 504832
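First compound was added to culture medium, then infected red cells at 0.1% parasitemia and 2% hematocrit (final). After incubation at 37 C under 5% CO2, luciferase detection reagent was dispensed and light output recorded.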
HCV inhibitor – inhibitors of hepatitis C virus infection; Huh7.5.1 HCVcc-Cre infection, luciferase reporter, 44 h; Potency, µM (highest dose often 41.8 µM), for the others: top-dose activity change, negative = inhibition, hits mostly inhibitors; actives 3.4% (n = 340,000); AID 651820
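Compounds are dispensed onto cells plated 4 h earlier at 1,000 per well, with HCVcc-Cre virus (about 0.5 moi) added next. Following 44 h of culture, luminescent signal is measured for 15 sec after 15 min with substrate at room temperature.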
AmpC inh detg – AmpC beta-lactamase inhibition with detergent present; P00811; AmpC hydrolysis of nitrocefin, absorbance 480 nm, 0.01% Triton; Potency, µM (series often up to 114 µM), for inactives: at the highest dose activity change, negative = inhibition, most hits filed as inhibitors; actives 0.041% (n = 370,000); AID 485294;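 also: 0% = no-compound wells and -100% = no-enzyme wells; nearly all actives have a fitted effect of over 25% in size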
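AmpC (5.3 nM in the dispensed reagent) in 20 mM phosphate pH 7.0 with 0.01% (detergent screen) or 0.0001% Triton X-100 was preincubated with compounds for 15 min at room temperature. Nitrocefin was then added from an 800 uM solution, and hydrolysis was followed at 480 nm.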
AMA1-RON2 inh – AMA1-RON2 (P. falciparum) interaction inhibition | AlphaScreen AMA1-biotinylated RON2 peptide binding | Potency, µM (titrated, usually from 58.2 µM), for inactives: at the top dose activity change, negative = inhibition, most hits filed as inhibitors | actives 0.2% (n = 360,000) | AID 720542;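 also: 0% = vehicle wells and -100% = peptide control; nearly all actives have a fitted effect of over 45% in size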
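AMA1 (3D7) with his tag at 25 nM final met compounds first, then biotinylated RON2 peptide at 25 nM; detection used donor plus acceptor beads, 10 µg/mL apiece, read by AlphaScreen after 30 min at room temperature.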
Pf growth 96h – P. falciparum growth inhibition at 96 hours; actives 6.9% (n = 320,000); P. falciparum luciferase reporter growth, 96 h; Potency, µM (doses to about 28.7 µM), inactives show at the highest dose activity change, negative = inhibition, actives largely listed as inhibitors
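Plates of compound plus infected erythrocytes (2% hematocrit, 0.05% parasitemia final) incubate 96 hours, 37 C, 5% CO2. Detection reagent added; reduced luminescence from the parasites' luciferase reporter flags inhibition.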
* hit, by the source's call; ? = inconclusive; / = no result given; [ ] = dose if it differs, or a comment. In the library only some 11% were active in any assay of this set; here they are far more common. Calls follow the shape of the dose curve; as a rule, active = well fitted curve in the direction sought with a large enough effect; inconclusive = small, poorly fitted or top-dose-only effect, or another doubt; inactive = no such curve, though single readings can be large; an effect the other way counts as inactive or inconclusive. Unless noted, % is scaled to controls: 0 for no effect and ±100 for the full control effect; potency is read from the fitted curve at half-maximal effect.

SMILES	AmpC no deterg	Pf growth 48h	HCV inhibitor	AmpC inh detg	AMA1-RON2 inh	Pf growth 96h
O=C(c1cc(COc2cccc(C(F)(F)F)c2)on1)N1CCC(c2ccncc2)CC1	32%	6%	?	-4%	-5%	?
Cc1ccc(Oc2c(C(F)(F)F)oc3cc(OCC(=O)NC4CCCCC4)ccc3c2=O)cc1	/	/	/	9%	/	/
Cc1cc(SCC(=O)O)nc2ccccc12	-14%	12%	6%	-8%	24%	15%
COc1cccc(-n2cc(C(=O)NCCc3cccc(C)c3)c3ccccc3c2=O)c1	/	/	/	-4%	/	/
CO/N=C(/C(=O)N[C@@H]1C(=O)N2C(C(=O)O)=C(CSc3cnns3)CS[C@H]12)c1csc(N)n1	/	-6%	/	/	/	-4%
CC(C)c1ccc2[nH]c(O)c(N=NC(=S)NCCc3ccccc3)c2c1	-21%	?	?	2%	18%	9.3µM*
COc1ccc(NC2=NC3(CCCCC3)N=C(N)N2)cc1	-29%	0.93µM*	1%	1%	12%	?
C=CCNC(=O)c1ccc2c(c1)S(=O)(=O)c1ccccc1C2=O	/	/	25µM*	/	48%	/
COc1ccc2nc(SCC(=O)N3CCN(c4ccc(F)cc4)CC3)c(C#N)cc2c1	-28%	?	-29%	-3%	2%	15µM*
C=CCOc1c(CNc2ccc(C(=O)O)cc2)cccc1OC	-7%	13%	33%	-12%	1%	4.7µM*
O=S(=O)(/N=C(/Nc1ccc(Cl)c(S(=O)(=O)N2CCOCC2)c1)c1ccc(F)cc1)c1ccccc1	-26%	?	-15%	6%	-3%	44%
CC1(C)CC(=O)C([N+](=O)[O-])=C(NCCCO)C1	0%	12%	33%	-2%	0%	12µM*
COc1ccc(CCC(=O)Nc2ccc(N3CCOCC3)c(S(=O)(=O)Nc3ccc(OC)cc3)c2)cc1	/	/	?	/	-3%	/
Cc1ccc(NC(=O)CN2C(=O)c3ccccc3Sc3ncccc32)c(C)c1	/	/	/	17%	/	/
CCCN1C(=O)c2cccc3c(N4CCCCC4)ccc(c23)C1=O	-22%	-1%	-5%	-2%	66%	13µM*
Fc1ccc(Nc2nc(NCc3ccco3)c3ccccc3n2)cc1	-39%	0.37µM*	10µM*	-6%	-17%	?
CCOCCn1ccc2c(OCC(=O)NCc3ccc(F)cc3)cccc2c1=O	/	/	/	3%	/	/
Cc1ccc(S(=O)(=O)N2CCOCC2)cc1C(=O)OCC(=O)NCc1ccccc1	-4%	?	22%	?	-9%	-9%
COc1ccc(NC(=O)Nc2cc(C(=O)O)ccc2N2CC3CC(C2)c2cccc(=O)n2C3)c(OC)c1 (centres undefined)	-13%	0%	-1%	10%	5%	-24%
CCc1ccc(NC(=O)CSc2nnc3[nH]c(=O)cc(-c4ccccc4)n23)cc1	/	/	/	1%	/	/
CS(=O)(=O)N(CC(=O)Nc1ccc(CC#N)cc1)c1ccc(C23CC4CC(CC(C4)C2)C3)cc1	-1%	10µM*	?	?	6%	?
CCN1C(=O)c2ccccc2S(=O)(=O)c2ccc(C(=O)NCc3ccc(C)cc3)cc21	/	/	/	-11%	/	/
CC1=C(C(=O)Nc2ccccc2C)C(c2cccnc2)n2nc(SCc3ccccc3)nc2N1 (centres undefined)	/	/	/	7%	/	/
CC(=O)NCCNc1nc2c(-c3ccc(C)cc3)nnn2c2ccccc12	/	/	/	10%	/	/
CCCCCCCCCCCCCCCC[N+](C)(C)CC	172%	3.3µM*	?	-11%	5%	2.6µM*
SMILES	AmpC no deterg	Pf growth 48h	HCV inhibitor	AmpC inh detg	AMA1-RON2 inh	Pf growth 96h
O=[N+]([O-])c1ccc(C[n+]2ccccc2)cc1	3%	?	-22%	-9%	1%	?
O=S(=O)(Nc1ccc(-c2ccc(N3CCCC3)nn2)cc1)c1ccc(OC(F)(F)F)cc1	/	/	/	7%	/	/
CN(C)CCCN(C(=O)c1ccc(S(=O)(=O)N2CCOCC2)cc1)c1nc2cc3c(cc2s1)OCO3	77%	?	19%	-3%	2%	5%
CC(=O)N(c1ccc(Cl)cc1)c1cn(C(C)=O)c2ccccc12	105%	-2%	4%	-2%	0%	-22%[5.75 µM]
Clc1ccc(-n2nnnc2-c2cnc3ccccc3c2-c2ccccc2)cc1	22%	5.2µM*	?	2%	-20%	10µM*
CCN(CC)c1ccc(NC(=O)c2ccc(=O)[nH]c2)cc1S(=O)(=O)Nc1ccccc1OC	13%	10µM*	22µM*	-7%	-10%	6.6µM*
Cc1cc(N(C)Cc2ccccc2)n2nc(-c3ccc(C(C)(C)C)cc3)nc2n1	/	/	/	-2%	/	/
O=C(CCCSc1nc(-c2ccco2)cc(C(F)(F)F)n1)Nc1ccc2c(c1)OCO2	/	?	4µM*	15%	-6%	?
COC(=O)COc1cc(OCC(=O)OC)c2c(-c3ccccc3)cc(=O)oc2c1	33%	-16%	1%	2%	-5%	3%
Cc1ccc(S(=O)(=O)N2CCN(c3ccc(C(F)(F)F)cc3[N+](=O)[O-])CC2)cc1	-28%	?	?	?	-21%	4%
Cc1ccc(CS(=O)(=O)c2cn(CC(=O)N(C)c3ccccc3)c3ccccc23)cc1	/	/	/	4%	/	/
Cc1cccc(NC2=NC3(CCCCC3)N=C(N)N2)c1	/	/	-24%	/	2%	/
CC(C)OCCCNC(=O)c1ccc2c(c1)S(=O)(=O)c1ccccc1C2=O	14%	-22%	/	2%	18%	9.3µM*
COc1ccc(CN(C)C(=O)c2cc(S(=O)(=O)N3CCOCC3)ccc2N2CCCC2)cc1	101%	9.3µM*	3%	-19%	-13%	?
CCOC(=O)c1cccc(NC(=O)NC2COc3ccccc3C2)c1 (centres undefined)	/	/	/	21%	/	/
COC(=O)C1=C(c2ccc(Cl)c(C(F)(F)F)c2)C[C@@H]2CC[C@H]1N2C(=O)NCc1cc(C)oc1C(F)(F)F	0%	7.4µM*	?	-6%	6%	?
Cc1ccc(NS(=O)(=O)c2cc(C(=O)NCCCN(C)C)ccc2Cl)cc1Cl	20%	6.6µM*	?	?	-17%	?
COc1cc(NC(=O)CN2c3ccccc3S(=O)(=O)c3ccccc32)cc(OC)c1	/	/	/	23%	/	/

From PubChem
